Our source for the Inhibition values is ChEMBL document CHEMBL1157539, “Thousands of chemical starting points for antimalarial lead identification” (Nature, 2010).

Common to all, as to assay type: functional
Test [1] deals with Plasmodium falciparum. Kind of test: GSK_TCMDC: Inhibition of Plasmodium falciparum 3D7 in whole red blood cells, using parasite LDH activity as an index of growth. Test compounds present at 2uM.
Test [2] has as its system Plasmodium falciparum. Description: GSK_TCMDC: Inhibition of Plasmodium falciparum Dd2 in whole red blood cells, using parasite LDH activity as an index of growth. Test compounds present at 2uM.
Test [3] relates to HepG2. Kind of test: GSK_TCMDC: Percent inhibition of human HepG2 cell line. Test compounds present at 10uM.

Each structure is given as a SMILES string.

For the compound `CCCC1(NC[C@@H](O)[C@H](Cc2ccccc2)NC(=O)c2cc(NCC)cc(N3CCCCS3(=O)=O)c2)CC1.Cl`, the Inhibition – broadly, the share of the control response that was lost under treatment – in test [1] was 98%; in test [2], 98%; in test [3], 1%.
In the case of `CN(C)C(=O)c1ccc(CN(Cc2cccc(OC(C)(C)C)c2)Cc2ccc3c(c2)OCCO3)cc1`, the Inhibition in test [1] is 96%; in test [2], 96%; in test [3] it was 0%.
Regarding `COc1cncc(/C=C/c2cncc(C(=O)NCCc3ccc(Cl)cc3Cl)c2)c1`, the Inhibition worked out at 99% in test [1], 49% in test [2] and 0% in test [3].
Consider `Cc1ccc(NC(=O)c2ccc3ncccc3c2)cc1OC1CCN(CCC(C)C)C1.O=C(O)C(F)(F)F` (stereo not given), for which the Inhibition in test [1] is 98%; in test [2], 62%; in test [3], 5%.
The corresponding values for `CCN(CC)CCN(CCCc1ccc(-c2ccc(C(F)(F)F)cc2)cc1)C(=O)Cn1c(CCc2cccc(F)c2F)nc(=O)c2c1CCC2.O=C(O)C(O)C(O)C(=O)O` are 92%, 27% and 38%.
The like results for `CN(CCN)Cc1ccc(-c2ccc(-c3nc4cc(C(F)(F)F)ccc4[nH]3)s2)cc1.O=C(O)C(F)(F)F` were, in that order, 98%, 98% and 37%.
The like results for `O=C(Cn1c(CCc2cccc(F)c2F)nc(=O)c2ccccc21)N(CCCN1CCCCC1)Cc1ccc(-c2ccc(C(F)(F)F)cc2)cc1.O=C(O)C(O)C(O)C(=O)O` were, in that order, 100%, 94% and 100%.
As to `CCCCCCN1CCC(CNCc2cccc(Cl)c2)CC1.O=C(O)C(F)(F)F`, the Inhibition came to 85% in test [1], 13% in test [2] and 8% in test [3].
The like results for `COC(=O)c1c(NC(=O)c2cccc(C(F)(F)F)c2)sc2c1CCN(Cc1ccccc1)C2.Cl` were, in that order, 84%, 61% and 9%.
The like results for `CCc1ccc(CNCC(CCNc2cc(=O)c3ccccc3[nH]2)NCc2cc(Br)cc(Br)c2)o1` (stereo not given) were, in that order, 100%, 92% and 0%.
The like results for `COC(=O)c1ccc(Nc2nccc(Nc3ccc(Oc4ccccc4)cc3)n2)cc1.Cl` were, in that order, 93%, 15% and 0%.
Regarding `Cc1ccc2nc(C)cc(N/N=C/c3cccc([N+](=O)[O-])c3)c2c1`, the Inhibition amounted to 100% in test [1], 99% in test [2] and 0% in test [3].
For the compound `N#Cc1cc([N+](=O)[O-])ccc1-n1nc(C(N)=O)n(Cc2cccc(F)c2)c1=S`, the Inhibition in test [1] is on record as 100%; in test [2], 100%; in test [3] it was 6%.
For the compound `COc1cc2c(cc1OCCN1CCC(N3CCCCC3)CC1)N(C(=O)/C=C/c1ccccc1Cl)CC2`, the Inhibition is recorded as 100% in test [1], 41% in test [2] and 36% in test [3].
The like results for `O=C(C=Cc1ccc(Cl)c(Cl)c1)NCCCCCN1CCC(CCNS(=O)(=O)c2ccc(Br)cc2)CC1` were, in that order, 91%, 0% and 58%.
The corresponding values for `COCCNCc1cccc(-c2ccccc2CN(C(=O)c2ccc3c(c2)OCO3)c2ccc(OC)cc2)c1.O=C(O)C(F)(F)F` are 90%, 46% and 6%.
The like results for `CC1CCC2(CC1)N=C(N)N=C(N)N2OCc1cc2ccccc2c2ccccc12` (stereo not given) were, in that order, 97%, 41% and 27%.
For `O=C(O)C(F)(F)F.c1ccc(CCNc2ccnc(Nc3ccc4[nH]nnc4c3)n2)cc1`, the Inhibition is given as 100% in test [1], 95% in test [2] and 33% in test [3].
On to `CC(c1cccc(S(=O)(=O)NCc2ccc(Cl)cc2Cl)c1)N1CCC(N2CCCCC2)CC1` (stereo not given), for which the values for the Inhibition in test [1], in test [2] and in test [3] were 100%, 40% and 36%, respectively.
The like results for `Clc1ccc2c(Cl)c(CNCCCNc3nc4ccccc4[nH]3)[nH]c2c1` were, in that order, 100%, 7% and 38%.
The like results for `N#Cc1nc2ccc(OCCN(Cc3ccccc3C(F)(F)F)c3ccc(C#N)c(C(F)(F)F)c3)cc2s1` were, in that order, 93%, 47% and 23%.
The like results for `O=C(c1cccc(Br)c1)N1CCN(c2ccc([N+](=O)[O-])c(NC3CC3)c2)CC1` were, in that order, 99%, 100% and 5%.
Take `Cc1cccc2nc(-c3ccc(-c4cccc(CN5CCC(CCN6CCCCC6)CC5)c4)s3)[nH]c12.O=C(O)C(F)(F)F`: the Inhibition in test [1] was 100%; in test [2] it was 100%; in test [3], 99%.
`O=C(O)C(F)(F)F.c1cc(CN2CCN(CCN3CCOCC3)CC2)cc(-c2ccc(-c3nc4ccccc4[nH]3)cc2)c1`: the figures for the Inhibition in test [1], in test [2] and in test [3] were 100%, 100% and 23%, respectively.
Take `Br.N=C1N=C(N)NC2(CCCCC2)N1OCCCOc1cccc2ccccc12`: the results for the Inhibition in test [1], in test [2] and in test [3] were 95%, 96% and 67%, respectively.
Take `Cc1cccc2nc(-c3ccc(-c4cccc(NC(=O)CCc5c[nH]cn5)c4)cc3)[nH]c12`: the Inhibition in test [1] is listed as 100%; in test [2] it was 14%; in test [3], 13%.
The like results for `CC1CCCCC1N(C)C1CCN(CCCNC(=O)C=Cc2cccc(C(F)(F)F)c2)CC1` (stereo not given) were, in that order, 100%, 17% and 47%.
The like results for `Cc1cc(N2CCCC2)nc(Nc2ccc(NC(=O)c3ccccc3F)cc2)n1` were, in that order, 98%, 44% and 36%.
The corresponding values for `CCCc1cc(Cc2cnc(N)nc2N)ccc1OCCCCCC(=O)O.Cl` are 97%, 0% and 3%.
Take `CC(C)C(NC(=O)Cc1cccc2ccccc12)C(=O)Nc1cccc(C#N)c1` (stereo not given): the values for the Inhibition in test [1], in test [2] and in test [3] were 92%, 91% and 0%, respectively.
